{"source": "PubChem BioAssay (NCI)", "note": "Values joined by “and” are separate entries in the source; they are usually repeats but may differ in a detail not shown here. Equal values may be shown once. Compounds without any hit were thinned out: in the full panel of roughly 83,000, 20% have a hit.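 Step 1: grow cells in 96-well plates. Step 2: add test compound at a single concentration. Step 3: incubate 48 h. Step 4: record percent growth.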 Unmarked numbers belong to inactive results. Active and inactive are the calls of the source. How the source made its calls: active means growth percent below 10; inactive means the rest.", "data": [{"tested_on": "HL-60(TB) leukemia", "test": "NCI-60 one-dose screen, 48 h (100 = growth as untreated, 0 = no growth, -100 = all killed)", "details": "10 µM unless noted", "values": [{"smiles": "S=C(Nc1ccc(-c2nc(N3CCOCC3)c3cccn3n2)cc1)Nc1cccnc1", "growth": "59.9%"}, {"smiles": "Cc1cc2nc3c4cc(O)ccc4n(CCN(C)C)c3nc2cc1C", "growth": "7.36% (active)"}, {"smiles": "CN(O)c1nc(N(C)O)nc(N2CCOCC2)n1", "growth": "21.5%"}, {"smiles": "O=C(Nc1nc(-c2ccccc2Cl)cs1)c1cc(-c2ccccc2)nc2ccc(Cl)cc12", "growth": "-3.8% (active)"}, {"smiles": "CC(C)c1cc(N=O)cc(C(C)C)c1O", "growth": "93%"}, {"smiles": "CCN(CCO)CCC(=O)c1ccc([N+](=O)[O-])cc1", "growth": "109%"}, {"smiles": "CCOc1cc(CCNS(=O)(=O)c2ccc(C)cc2)c(C(C)=O)cc1OCC", "growth": "46.5% [100 µM]"}, {"smiles": "CC(=O)Nc1cc(S(=O)(=O)O)cc2cc(S(=O)(=O)O)c(N=Nc3ccccc3)c(O)c12", "growth": "109% and 94.3%"}, {"smiles": "O=C(Cn1c(-c2ccc([N+](=O)[O-])cc2)nc2ccccc21)NNC(=O)c1cccnc1", "growth": "65.9%"}, {"smiles": "Nc1nc2ccccc2c2c1S(=O)(=O)c1ccc(Cl)cc1C2=O", "growth": "-24.2% (active)"}, {"smiles": "Nc1nonc1-c1nc2ccccc2n1Cc1ccc(F)cc1", "growth": "21.5%"}, {"smiles": "Cc1ccc(S(=O)(=O)n2ccnc2)cc1", "growth": "124%"}, {"smiles": "Cc1cc(-c2ccccc2)c(C)n1Cc1ccc(Cl)cc1", "growth": "-27.2% (active)"}, {"smiles": "CN(c1ccccc1)c1ccc2c(c1)OCCC21CC1Nc1cnccc1C(=O)O", "note": "(stereo not given)", "growth": "65.3%"}, {"smiles": "CC(C)(O)Cn1cc(-c2ccc3nc(OC4CC4)ccc3c2)c2c(N)ncnc21", "growth": "97.3% and 76.7%"}]}]}
